A selection: hits, their analogues and other compounds. The true share with any hit is near 11%.
Tau ThT inhib: blocks human tau fibril formation measured by thioflavin T. Potency, µM (series often up to 57.4 µM), for the others: at the top dose activity, negative = inhibition, most hits filed as inhibitors. P10636. 270,000 compounds, 2.1% hits. recombinant tau K18 P301L, heparin-induced fibrillization, ThT fluorescence; note: potency is the fitted concentration of half-maximal effect; nearly all actives have a fitted effect of over 55% in size
Target sequence (P10636 561-689 P618L limits assumed): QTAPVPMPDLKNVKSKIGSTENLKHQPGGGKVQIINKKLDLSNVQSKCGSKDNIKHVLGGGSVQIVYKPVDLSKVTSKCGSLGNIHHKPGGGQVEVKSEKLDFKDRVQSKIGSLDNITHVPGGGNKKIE
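Heparin-induced (20 uM) aggregation of recombinant human K18 P301L tau, 15 uM unlabeled with 0.24 uM labeled, pH 7 acetate buffer, 6 hr at 37 C with compound. Fibrils quantified by 30 uM ThT fluorescence after 1 hr ambient incubation.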
FBPA coupling cs: inhibits coupling enzyme system, counter-screen for aldolase hits. coupling enzyme system counterscreen, AmpLite Red fluorescence. activity change, negative = inhibition, % at 58.2 µM, hits read low. 290,000 compounds, 0.67% hits. AID 2472; in the data active = activity change below about -30%
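Fluorescence at 525 nm excitation and 598 nm emission measured inhibition of the coupled detection system without aldolase. Compounds (at 57.5 uM final) were preincubated 10 min at room temperature with coupling enzyme reagent before a 20 min substrate/AmpLite Red step.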
Tau fluor cs: counter-screen for tau fibril formation inhibitors | tau K18 P301L (four-repeat tau fragment) Alexa594 fluorescence, heparin fibrillization | Potency, µM (series often up to 57.7 µM), inactives show top-dose activity change, negative = decrease | 280,000 compounds, 0.93% hits | AID 1463; note: potency is the fitted concentration of half-maximal effect; nearly all actives have a fitted effect of over 55% in size
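Human K18 P301L tau (15 uM unlabeled plus 0.24 uM Alexa 594-labeled, final) in 100 mM sodium acetate pH 7 was mixed with compound and 20 uM heparin and incubated 6 hr at 37 C.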
Tau FP inhib: tau fibrillization inhibition (FP). P10636. K18 P301L tau heparin fibrillization, Alexa594 FP, 6 h. Potency, µM (top dose mostly 57.7 µM), without a hit: at the top dose activity, negative = inhibition, actives largely listed as inhibitors. 280,000 compounds, 0.39% hits. AID 1468; note: potency is the fitted concentration of half-maximal effect; nearly all actives have a fitted effect of over 55% in size
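FP of Alexa 594-tau after heparin (20 uM) induction. Substrate: human K18 P301L, 15 uM unlabeled, 0.24 uM labeled. Buffer 100 mM sodium acetate pH 7. 6 hr, 37 C.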
G9a inh: inhibitors of human histone lysine methyltransferase G9a; 350,000 compounds, 8.8% hits; Q96KQ7; G9a H3K9 monomethylation, AlphaScreen, 2 h; Potency, µM (titrated, usually from 102 µM), for inactives: at the highest dose activity, negative = inhibition, usual class: inhibitors; note: potency is the fitted concentration of half-maximal effect; nearly all actives have a fitted effect of over 75% in size
Target sequence (Q96KQ7 913-1193 limits assumed): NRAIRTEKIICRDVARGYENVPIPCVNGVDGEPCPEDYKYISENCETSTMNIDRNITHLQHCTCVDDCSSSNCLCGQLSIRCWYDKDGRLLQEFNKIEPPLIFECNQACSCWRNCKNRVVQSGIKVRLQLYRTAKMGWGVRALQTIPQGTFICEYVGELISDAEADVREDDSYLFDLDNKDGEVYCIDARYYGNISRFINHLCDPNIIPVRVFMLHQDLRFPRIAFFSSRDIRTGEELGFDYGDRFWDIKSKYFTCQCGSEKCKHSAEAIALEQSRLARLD
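Step 1: enzyme (final 20 nM) with compound, 15 min RT. Step 2: substrate peptide 500 nM and SAM 20 uM, 2 h RT. Step 3: anti-H3K9me1 antibody and AlphaScreen beads, 10 min, then plate read.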
Sfp PPTase inh: blocks B. subtilis Sfp PPTase activity; Potency, µM, for inactives: largest response in the series, negative = inhibition, hits mostly inhibitors; Biochemical Sfp PPTase activity, qHTS; Q9F4F7; 310,000 compounds, 3.5% hits;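 note: the enzyme is Sfp with the accession as filed and its product quenches rhodamine fluorescence; potency is the fitted concentration of half-maximal effect; 0% = enzyme reaction without inhibitor and -100% = no enzyme wells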
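Compounds were incubated with enzyme (final 15 nM) for 15 min at room temperature before substrate addition started the reaction. Fluorescence at 525 nm excitation, 598 nm emission was recorded immediately and after 30 minutes.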
Starred values were filed as active, the others as inactive; ? = inconclusive; . = no result shown; [ ] = dose if it differs, or a comment. Unless noted, calls come from the whole dose curve; as a rule, active = well fitted curve in the direction sought with a large enough effect; inconclusive = small, poorly fitted or top-dose-only effect, or another doubt; inactive = no such curve, though single readings can be large; an effect the other way counts as inactive or inconclusive. Unless noted, % is set by controls: 0 for no effect and ±100 for the full control effect.

SMILES | Tau ThT inhib | FBPA coupling cs | Tau fluor cs | Tau FP inhib | G9a inh | Sfp PPTase inh
Cc1ccccc1NC(=O)CSc1ccc(-c2ccc(-n3cccn3)cc2)nn1 | . | . | . | . | 18%[59 µM] | .
CCC(C(=O)Nc1cccc(C#N)c1)n1nc(-c2ccccc2)ccc1=O (stereo unspecified) | 2% | . | -22% | -4% | -28%[59 µM] | .
CCC(C)NC(=O)Cn1c(=O)n(-c2ccc(C)c(C)c2)c(=O)c2c(C)c(C(=O)N(CC)CC)sc21 (stereo unspecified) | 0% | . | 0% | -10% | 2%[59 µM] | .
COc1ccccc1C(=O)NC1=NC(c2ccc(Br)cc2)CC(=O)N1 (stereo unspecified) | ? | . | -12% | 0% | 8%[59 µM] | .
C/C(N)=C(/C#N)C(=O)COC(=O)c1cc(-c2ccc(Br)cc2)nc2ccccc12 | -7% | 2 | -8% | 4% | 1.8µM* | 3%
COc1ccc(N2CCN(Cc3nnc(-c4cccc(Br)c4)o3)CC2)cc1 | ? | . | ? | 8% | 11µM* | .
COc1ccccc1CNC(=O)CCC1N=C2c3ccccc3N=C(SCC(=O)NCCc3ccc(OC)c(OC)c3)N2C1=O (stereo unspecified) | 2% | . | 1% | -2% | 26%[59 µM] | .
CCn1c2c(c(=O)n3ncc(C(=O)Nc4cccc(Cl)c4C)c13)CN(Cc1ccc(OC)cc1)CC2 | ? | . | -17% | ? | 14µM* | .
COc1ccc(-c2cn[nH]c2-c2ccc(OCc3ccc([N+](=O)[O-])cc3)cc2O)cc1OC | ? | -8 | 7.1µM*[quencher] | ? | 11%[12.7 µM] | 32%
Cc1ccc(S(=O)(=O)N2CCN(CC(=O)N/N=C\c3ccc(O)c(O)c3)CC2)cc1 | . | -6 | ? | -3% | 40µM* | ?
Clc1ccc(OCCCN2CCc3ccccc3C2)c(Br)c1 | . | 1 | . | . | -129% | 1%
Cc1c(C(=O)OC2CCCCC2)[nH]c2c1C(=O)CC(c1ccc(C(C)(C)C)cc1)C2 (stereo unspecified) | -9% | . | -6% | 2% | 9%[59 µM] | .
Cn1c(-c2cnn(-c3ccccc3)c2N)n[nH]c1=S | -11% | -1 | -17% | -6% | 28µM* | ?
CCn1c(Cc2ccccc2)n[nH]c1=S | -6% | 1 | -5% | -2% | ? | -18%
CCOc1ccc(C(=O)NCC(=O)OCCN2C(=O)c3ccccc3C2=O)cc1OCC | . | . | . | . | 3%[12.7 µM] | .
COc1cccc(CC2(CO)CCCN(Cc3ccccc3-c3ccco3)C2)c1 (stereo unspecified) | ? | -7 | -20% | 1% | ? | -29%
COCC(=O)N1CCC[C@@]2(CCN(Cc3cc(C(F)(F)F)cc(C(F)(F)F)c3)C2)C1 | . | 0 | . | . | 41%[12.7 µM] | -5%
COc1ccc2c(c1)CC(C(=O)NCCCN1CCN(c3cccc(Cl)c3)CC1)CO2 (stereo unspecified) | -14% | . | -15% | 6% | -10%[59 µM] | .
CC(C)Cn1c(-c2ccc(Br)cc2)c[nH]c1=S | -12% | 2 | -22% | 5% | 0.89µM* | 8%
COc1ccc(OC)c(S(=O)(=O)N(C)CC(=O)Nc2ccccc2OC)c1 | 2% | -1 | -5% | 2% | -1%[59 µM] | 10%
CC(=O)Nc1ccc(NC(=S)NC(=O)/C=C/c2ccco2)cc1 | . | -1 | . | . | 2%[0.501 µM] | -28%
CC(=O)C1=C(O)C(=O)N(Cc2ccccc2)C1c1ccco1 (stereo unspecified) | -7% | 7 | 2% | -1% | 50µM* | -5%
Cc1c(C)n(C(=O)CSc2nc3ccccc3[nH]2)c2ccccc12 | -11% | -1 | -27% | -4% | 50µM* | -1%
C/C(=N/NS(=O)(=O)c1ccc(C)cc1)c1c[nH]c2ccccc12 | . | 2 | . | . | 25µM* | -13%
COC(=O)c1ccc(OCC(O)Cn2cnc3cc(C)c(C)cc32)cc1 (stereo unspecified) | ? | . | -19% | -4% | 9%[59 µM] | .
SMILES | Tau ThT inhib | FBPA coupling cs | Tau fluor cs | Tau FP inhib | G9a inh | Sfp PPTase inh
O=C(C1=NN[C@@H]2C(=O)N(c3cccc(F)c3)C(=O)[C@H]12)c1cnccn1 | ? | 1 | -5% | -7% | 20µM* | ?
COc1cc2c(cc1OC)CN(CC(=O)Nc1ccc(S(=O)(=O)N(C)C)cc1)CC2 | -5% | -1 | -11% | -2% | 8% | 2%
Fc1ccc(N/N=C(/c2ccccc2)c2ccccn2)cc1 | 14% | -10 | 8% | 2% | 14µM* | ?
NC(=S)N/N=C1\CCOc2ccc(F)cc21 | -8% | 4 | -11% | -2% | . | 89µM*
O=C(/C=C/c1ccco1)Nc1cc(Cl)ccc1C(=O)O | ? | -11 | -11% | ? | 8.9µM* | 56µM*
O=C(NCCSc1c[nH]c2ccccc12)c1ccco1 | -16% | 0 | -25% | 5% | 71µM* | 2%
O=C(Cn1cc(S(=O)(=O)N2CCN(c3ccccc3F)CC2)c2ccccc2c1=O)Nc1cccc(C(F)(F)F)c1 | 4% | . | -25% | 14µM* | -22%[59 µM] | .
Cc1cc(Cl)cc(C)c1OCCCCn1ccnc1 | -15% | 1 | -3% | 5% | 32µM* | 13%
Cc1sc(N/N=C/c2cccs2)nc1-c1ccccc1 | ? | 0 | ? | 13% | 45µM* | -10%
O=C(Nc1ccc(Br)cc1)c1ccc(F)c(S(=O)(=O)NC2CCCCCC2)c1 | 9% | . | ? | ? | 4%[59 µM] | .
CCOC(=O)c1sc(NS(=O)(=O)c2ccccc2)nc1C | -6% | 5 | -1% | 1% | -2% | 14%
COc1ccc2c(c1)c1c(c(=O)n(-c3cccc(C)c3)c(=O)n1CC(=O)NCC1CCCO1)n2C (stereo unspecified) | 4% | . | -5% | -1% | -4%[59 µM] | .
O=C(Nc1ccc([N+](=O)[O-])cc1)Nc1ccc2c(c1)OCCO2 | ? | 0 | 8.9µM*[quencher] | ? | 0%[59 µM] | ?
Cc1ccc(C2CC(=O)Oc3cc(C)c(Cl)cc32)cc1 (stereo unspecified) | -16%[81.4 µM] | 5 | -13%[81.3 µM] | -1%[81.3 µM] | 49% | ?
CC[C@H](C)C1NC(=O)[C@H](CC(=O)O)NC(=O)c2cc([N+](=O)[O-])cc(I)c2NCCC(C(N)=O)NC1=O (stereo partly specified) | -16% | -2 | -6% | 4% | ? | 21%
Cc1c(C(=O)OCc2ccccc2)[nH]c2c1C(=O)CC(c1ccc(N(C)C)cc1)C2 (stereo unspecified) | -17% | . | -21% | -4% | 2%[59 µM] | .
CN(C)c1ccc(/C=C2\C(=N)N3N=C(CC(=O)N4CCCCC4)SC3=NC2=O)cc1 | . | . | . | . | -15% | -8%
N#C/C(=C(/O)CCl)c1nc(-c2ccccc2)cs1 | ? | 4 | ? | 1% | . | -15%
O/C(=C\c1nc2ccccc2nc1/C=C(\O)c1ccccc1)c1ccccc1 | ? | -48* | -8% | 3% | ? | 40µM*
COc1ccc(C(CNC(=O)C(CCSC)NC(=O)c2ccccc2OC)N2CCCCC2)cc1 (stereo unspecified) | . | . | . | . | 32µM* | 7%
Cc1cccc(NC(=O)CCS(=O)(=O)c2cccc3nsnc23)c1C | 20µM* | -1 | -22% | ? | ? | ?

Compound activity deposited in PubChem by National Center for Advancing Translational Sciences (NCATS).
